# The list is not random: actives were taken first. Their share in the collection is about 3.4%.
# proKLK7 act = proKLK7 zymogen activators, primary screen, biochemical, fluorescence intensity; Kallikrein-7 (Homo sapiens), P49862; purified proKLK7, EDANS-DABCYL substrate fluorescence; 100% is mature enzyme control, 0% vehicle; activation, % at 7 µM; 370,000 compounds, 0.9% hits; AID 652039, 2013;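 active = activation above the mean of all tested compounds plus 3 SD, computed per campaign excluding outliers beyond control limits, cut at about 13% in these data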
# NRP1-CendR mod = modulators of CendR peptide binding to NRP-1, primary screen, biochemical, fluorescence polarization, uHTS; Neuropilin-1 (Homo sapiens), O14786; FAM-RPARPAR peptide binding to NRP-1; inhibition, % at 25 µM; 360,000 compounds, 0.85% hits; AID 602438, 2012;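 active = inhibition or corrected inhibition above about 18%, plus a signal ratio from 0.5 to 1.5, limit read from the data, passing the limit was not always enough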
# HGIII-sPLA2 inh = human group III sPLA2 inhibitors, primary screen, biochemical, QFRET, BODIPY PC-A2 liposome substrate; Group 3 secretory phospholipase A2 (Homo sapiens), Q9NZ20; QFRET BODIPY PC-A2 liposome hydrolysis, fluorescence; inhibition, % at 12.2 µM; 370,000 compounds, 0.56% hits; AID 743126, 2013;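 active = inhibition above mean plus 3 SD of compounds lying within the high and low control bounds, cut at about 19% in these data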
# Target sequence (Q9NZ20 whole entry, looked up): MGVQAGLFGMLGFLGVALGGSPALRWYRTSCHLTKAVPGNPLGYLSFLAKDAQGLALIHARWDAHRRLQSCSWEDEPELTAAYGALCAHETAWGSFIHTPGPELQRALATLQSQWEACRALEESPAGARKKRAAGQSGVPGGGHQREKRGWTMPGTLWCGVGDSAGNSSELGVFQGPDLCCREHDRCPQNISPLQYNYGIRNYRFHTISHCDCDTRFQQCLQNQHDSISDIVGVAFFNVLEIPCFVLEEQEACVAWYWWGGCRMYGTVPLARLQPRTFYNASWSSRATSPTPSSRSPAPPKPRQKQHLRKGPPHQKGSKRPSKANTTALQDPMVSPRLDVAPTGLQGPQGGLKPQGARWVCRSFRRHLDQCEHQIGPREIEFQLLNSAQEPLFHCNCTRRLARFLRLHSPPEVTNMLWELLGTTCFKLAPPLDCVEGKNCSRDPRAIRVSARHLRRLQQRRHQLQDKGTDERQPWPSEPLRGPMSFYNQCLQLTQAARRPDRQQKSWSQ
# ADAM10 inh = human ADAM10 inhibitors, primary screen, biochemical, QFRET, HTS; 370,000 compounds, 0.62% hits; AID 720582, 2013; Disintegrin and metalloproteinase domain-containing protein 10 (Homo sapiens), O14672; inhibition, % at 7 µM; recombinant ADAM10, EDANS/DABCYL FRET peptide cleavage, 3 h;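 active = inhibition above a per-campaign cutoff equal to the mean of compounds falling between control-based bounds plus 3 SD, cut at about 20% in these data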
# ADAM17 inh = ADAM17 inhibitors, primary screen, biochemical, QFRET | AID 720648, 2013 | recombinant ADAM17, EDANS/DABCYL FRET peptide cleavage | 370,000 compounds, 0.83% hits | Disintegrin and metalloproteinase domain-containing protein 17 (Homo sapiens), P78536 | inhibition, % at 6.95 µM;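 active = inhibition above the mean of compounds lying between control limits plus 3 SD, set per campaign, cut at about 8.5% in these data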
# ADAM10 counter = ADAM10 inhibitors, counter-screen for ADAM17 exosite inhibitor project, biochemical, FRET, human ADAM10; shares compounds with ADAM17 inh; recombinant ADAM10, EDANS/DABCYL FRET peptide cleavage, 3 h; inhibition, % at 6.95 µM; 2,900 compounds, 47% hits;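 active = mean inhibition over the triplicate runs exceeds the activity threshold set in the earlier primary screen, cut at about 20% in these data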
# ADAM17 confirm = ADAM17 inhibitors, hit retest, confirmation, biochemical, QFRET peptide cleavage; shares compounds with ADAM17 inh; recombinant ADAM17, EDANS/DABCYL QFRET peptide cleavage; inhibition, % at 6.95 µM; 2,900 compounds, 65% hits; AID 743257, 2014;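 active = mean inhibition across replicates above the hit cutoff set in the primary screen, cut at about 8.5% in these data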
# Hits are given with their value; 0 = inactive; - = not tested or not shown.
SMILES,proKLK7 act,NRP1-CendR mod,HGIII-sPLA2 inh,ADAM10 inh,ADAM17 inh,ADAM10 counter,ADAM17 confirm
COc1cnn(-c2cccc(Cl)c2)c(=O)c1Cl,0,0,0,0,0,-,-
COc1ccc(Cn2ccc3ccc(-c4ccc5ccn(C(=O)c6ccccc6C)c5c4)cc32)cc1,0,-,0,0,0,-,-
Nn1c(SCC(=O)Nc2ccccc2-c2ccccc2)nnc1-c1cc(-c2ccc(F)cc2)n[nH]1,0,-,0,0,0,-,-
Cc1ccc(S(=O)(=O)N2CCN(CC(=O)N/N=C\c3ccc(Cl)c([N+](=O)[O-])c3)CC2)cc1,0,0,0,0,0,-,-
CC(C)c1ccc(NC(=O)Nc2nc(C(N)c3ccccc3)cs2)cc1 (centres undefined),0,0,0,0,0,-,-
OCCCn1c(C2CCCN2c2nc(-c3ccc(Cl)cc3)cs2)nc2cc(Cl)c(Cl)cc21 (centres undefined),0,0,0,0,9.1,27,12
Cn1nc(-c2ccccc2)c(CSc2ccccc2)c1Cl,0,0,0,0,9.3,0,9.3
O=C(CCNC(=O)c1ccc(Cl)cc1)NCCC1=CCCCC1,0,0,0,0,8.7,0,9.2
Cc1ccc(S(=O)(=O)N2C[C@@H](C)[C@]3(C2)[C@H](O)[C@H](OC(=O)NCc2ccco2)C[C@H]2C(=O)N(c4ccccc4)C(=O)[C@H]23)cc1,0,0,0,0,0,-,-
OC(c1ccc(F)cc1)c1nc(-c2csc3ccccc23)cs1 (centres undefined),0,0,0,0,0,-,-
COC(=O)Nc1nnc(-c2ccccc2OC)s1,0,0,0,0,0,-,-
C=C(C)CSc1nc2sc(C)c(C)c2c(=O)n1C,0,-,0,0,0,-,-
COC(=O)C1CN(Cc2cn(Cc3ccc(C)cc3)nn2)CCS(=O)(=O)N1Cc1ccccc1 (centres undefined),0,-,0,0,0,-,-
COc1ccc(C2Nc3ccccc3C(=O)N2O)cc1OC (centres undefined),0,0,0,0,0,-,-
O=C(Cc1ccccc1)Nn1c(-c2ccccc2)nc2ccccc2c1=O,0,0,0,0,0,-,-
COc1cccc(NC(=O)CC2S/C(=N\S(=O)(=O)c3ccccc3)N(c3ccccc3)C2=O)c1 (centres undefined),0,0,0,0,10,0,9.8
CC(=O)Nc1ccc(-c2ccnc3c2CC(C)(C(=O)NCCc2ccccc2)O3)cc1 (centres undefined),0,0,0,0,9.5,0,0
O=C1CSc2ccc(C(=O)N3CCCC(C(=O)N4CCCC4)C3)cc2N1 (centres undefined),0,-,0,0,0,-,-
Cc1nc(SCc2nc3ccc(Cl)cc3[nH]2)c2oc3ccccc3c2n1,0,0,0,0,9.8,0,0
Oc1c(C(c2ccccn2)N2CCCCC2)cc(Cl)c2cccnc12 (centres undefined),0,0,0,0,26,0,27
CC1=C2N=C(N)N(Cc3ccccc3)C(Cc3ccccc3)C2n2c(=O)n(-c3ccccc3)c(=O)n2C1 (centres undefined),0,-,0,0,0,-,-
COc1ccc(NC(=O)CC2C(=O)N(C)C(=S)N2Cc2ccncc2)cc1 (centres undefined),0,0,0,0,9.1,0,0
